Hit rate of the full screen: of about 310,000 compounds, about 3,900 (1.3%) were called active.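 Rule for the calls: active = calcium-response B-score plate-corrected more than 3 library SD below zero, starting fluorescence within 5 deviations, no agonist response on first addition; inactive = the rest.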 What follows is part of a selection rich in actives, with near analogues and random picks from the rest.
What follows are compounds tested against Mas-related G-protein coupled receptor member X1 (Homo sapiens) (UniProt Q96LB2) (assay: antagonists of human MrgX1 receptor, primary screen, HEK293 cells, Fluo-4 calcium flux (AID 588676;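 for B-score: peak minus trough fluorescence over baseline after final BAM8-22 challenge near maximal dose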)). Settings: Fluo-4, BAM8-22 antagonism, at 10 µM; hits give low values.
Mas-related G-protein coupled receptor member X1 (Homo sapiens), sequence (Q96LB2 whole entry, looked up): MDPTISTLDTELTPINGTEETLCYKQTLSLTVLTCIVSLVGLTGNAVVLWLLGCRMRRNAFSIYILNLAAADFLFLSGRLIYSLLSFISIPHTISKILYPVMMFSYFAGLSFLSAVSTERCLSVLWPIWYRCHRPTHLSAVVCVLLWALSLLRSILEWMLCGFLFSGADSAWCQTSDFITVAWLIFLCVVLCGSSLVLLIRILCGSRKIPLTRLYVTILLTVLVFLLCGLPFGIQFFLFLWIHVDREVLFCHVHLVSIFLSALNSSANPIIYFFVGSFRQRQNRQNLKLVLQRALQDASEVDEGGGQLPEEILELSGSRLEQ
For `C=C(C)C1CC=C(C)/C(=N\NC(=O)CNc2ccccc2OC)C1` (centres undefined), the B-score was -6.1 (active).
For `CCc1cc2c(NC(Cc3ccccc3)C(=O)O)ncnc2s1` (centres undefined), the B-score was “inactive”.
For `CCOc1ccccc1OCC(=O)Nc1ccccc1C(=O)NC1CC1`, the B-score was “inactive”.
With `O=c1[nH]snc1-c1c(Cl)cccc1Cl` the B-score was “inactive”.
In the case of `O=C(CCn1c(=S)[nH]c2cc3c(cc2c1=O)OCO3)NCc1ccc(Cl)cc1`, the B-score is reported as “inactive”.
In the case of `CCOC(=O)Nc1ccc2c(c1)N(C(=O)CN1CCN3CCCC3C1)c1ccccc1CC2` (centres undefined), the B-score is reported as “inactive”.
In the case of `N#CCC(=O)NC(=O)NCC1CC1`, the B-score is reported as “inactive”.
In the case of `CC(=O)c1cccc(NC(=S)N2CCCC2)c1`, the B-score is reported as “inactive”.
`O=C(COc1ccc(Cl)cc1)NC(=S)Nc1ccccc1N1CCOCC1` was tested, and the B-score was -5.65 (active).
`O=C(CN(C(=O)c1csnn1)c1cccc(F)c1)NCc1ccc(F)cc1` was tested, and the B-score was “inactive”.
In the case of `O=C(NCC1CCCO1)c1ccccc1-c1nc(-c2ccccc2Cl)no1` (centres undefined), the B-score is reported as “inactive”.
In the case of `CCN(C(=O)CSc1nnc2ccccn12)C1CCS(=O)(=O)C1` (centres undefined), the B-score is reported as -5.04 (active).
In the case of `COCCOC(=O)c1c(C)oc2cc(Br)c(OCC(N)=O)cc12`, the B-score is reported as “inactive”.
`COc1ccc(C(C#N)Nc2ccccc2C)cc1` (centres undefined) was tested, and the B-score was “inactive”.
With `CCc1nnc(NC(=O)CSc2nc3c(c(=O)n2-c2ccccc2OC)SCC3)s1` the B-score was -5.85 (active).
For `O=C(CSc1nnc(Cc2ccccc2)n1-c1ccccc1)N1CCOCC1`, the B-score was “inactive”.
For `Cc1ccc([C@@H]2CC=C(C(=O)O)[C@H](c3cccc(Cl)c3)N2S(=O)(=O)c2ccc(C)cc2)cc1`, the B-score was “inactive”.
In the case of `Cc1ccnc(NC(=O)Cn2ccc([N+](=O)[O-])n2)c1`, the B-score is reported as “inactive”.
In the case of `CCOCCCN1C(=O)C2C(C(=O)Nc3ccc(OCC)cc3)C3C=CC2(O3)C1C(=O)NC1CCCCC1` (centres undefined), the B-score is reported as “inactive”.
`COc1ccc(-c2nn(C)c(=O)c3ccccc23)cc1NC(=O)COc1ccccc1` was tested, and the B-score was -8.18 (active).
In the case of `CCN(Cc1ccccc1)S(=O)(=O)c1cc(C(=O)O)ccc1OC`, the B-score is reported as “inactive”.
With `COc1cccc(-n2c(Cc3cc(=O)[nH]c(=O)[nH]3)nnc2SCC(=O)Nc2ccccc2)c1` the B-score was “inactive”.
For `COCCn1c(C)cc(C(=O)COC(=O)/C=C/c2cccc(OC)c2)c1C`, the B-score was “inactive”.
`CC1Cc2ccccc2N1C(=O)CSc1nnc(-c2ccc(S(=O)(=O)N3CCCC3)cc2)n1C` (centres undefined) was tested, and the B-score was “inactive”.
In the case of `COC(=O)c1ccc(COC(=O)c2cnc(Cl)c(Cl)c2)cc1`, the B-score is reported as “inactive”.
`CCN1CC=C2C(C#N)=C(N)C(C#N)(C#N)[C@H](c3ccoc3)[C@H]2C1` was tested, and the B-score was “inactive”.
In the case of `COc1ccc(CCNC(=O)CCc2cn(C)c3ccccc23)c(OC)c1`, the B-score is reported as “inactive”.
In the case of `O=C(C[C@H]1C(=O)N(c2ccc(F)c(F)c2)C[C@@H]1Cc1ccccc1)Nc1ccccc1`, the B-score is reported as “inactive”.
For `O=C(Cc1ccccn1)c1ccc(O)cc1O`, the B-score was -4.66 (active).
